sEH activator: increases human soluble epoxide hydrolase activity | 91,000 tested, 0.04% active | activation, % at 2 µM | purified human sEH enzymatic activity, activator screen | P34913; in the data active = activation above about 37%
Target sequence (P34913 whole entry, looked up): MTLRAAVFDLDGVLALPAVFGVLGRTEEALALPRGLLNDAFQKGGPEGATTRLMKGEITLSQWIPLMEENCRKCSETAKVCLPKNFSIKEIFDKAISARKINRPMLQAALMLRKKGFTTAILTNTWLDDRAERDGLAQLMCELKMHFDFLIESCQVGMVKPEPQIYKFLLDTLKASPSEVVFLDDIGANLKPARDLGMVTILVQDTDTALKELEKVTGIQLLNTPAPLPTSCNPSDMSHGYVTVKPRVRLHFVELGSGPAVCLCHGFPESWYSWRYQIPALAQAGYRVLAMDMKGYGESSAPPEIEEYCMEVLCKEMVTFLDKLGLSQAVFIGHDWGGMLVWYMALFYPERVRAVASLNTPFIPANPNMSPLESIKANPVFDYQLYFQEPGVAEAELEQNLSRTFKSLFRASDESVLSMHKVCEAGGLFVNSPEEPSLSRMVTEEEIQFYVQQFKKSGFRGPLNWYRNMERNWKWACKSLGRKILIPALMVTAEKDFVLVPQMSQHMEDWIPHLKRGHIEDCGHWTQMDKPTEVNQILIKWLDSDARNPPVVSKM
MRP-1 activ: activates MRP-1. H69AR cells + doxorubicin, viability rescue, CellTiter-Glo. 140,000 tested, 0.61% active. viability increase, % at 10 µM;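 active = viability gain under doxorubicin at or above a set limit, the compound median plus 3 SD, cut at about 4.7% in these data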;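 also: MRP-1 overexpressing cells given doxorubicin 25 µM after compound pretreatment; 18-22 h compound pretreatment then 72 h with doxorubicin before readout; 0% = doxorubicin-only wells and 100% = vehicle-treated cells without doxorubicin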
Candida biofilm: kills Candida albicans biofilms; C. albicans biofilm + clotrimazole, Alamar Blue; inhibition, % at 6 µM; 85,000 tested, 0.14% active; AID 834;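 active = inhibition above 20%; inactive = inhibition below 20%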;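 also: preformed 24 hr biofilms exposed to compound for 48 hr; 0% = biofilm without compound and 100% = blank killed by clotrimazole plus chlorhexidine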
sEH inh: inhibitors of human soluble epoxide hydrolase; 91,000 tested, 0.34% active; recombinant human sEH enzymatic activity assay; AID 707; inhibition, % at 2 µM; P34913; in the data active = inhibition above about 80%
MRP resist rev: reverses drug resistance mediated by MRP; H69AR cells + 2 uM doxorubicin, CellTiter-Glo, 72 h; differential viability (reversal), % at 10 µM; 85,000 tested, 0.04% active; AID 602;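 active = viability drop by adding the cancer drug above about 55%, with treated viability meeting a 40% cutoff, limit read from the data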;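 also: viability without doxorubicin minus viability with 2 µM doxorubicin for each compound; larger differential means the compound sensitizes cells more to doxorubicin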
The depositor's hits bear a star; x = not tested or not shown. Only some compounds are listed: those with a hit (about 0.87% of all), similar ones and a draw of the others.

SMILES	sEH activator	MRP-1 activ	Candida biofilm	sEH inh	MRP resist rev
O=C(NCCc1ccccc1)C(=O)c1c(-c2ccccc2)cc2ccccn12	x	8.3*	x	x	x
Fc1ccc(Cc2nnc(-c3cccs3)o2)cc1	x	-0.4	24.1*	x	19.4
Cc1noc(/C=C/N(C)C)c1S(=O)(=O)N1CCCC(C(=O)NCc2cccs2)C1 (stereo not given)	-19.3	10.1*	3.1	22.1	2.6
CC(C)c1ccc(CNc2cc(N3CCCC3)ccc2[N+](=O)[O-])cc1	-18.3	5.4*	x	16.6	x
COC(=O)c1ccc(COc2ccccc2/C=C(\C#N)C(=O)Nc2c(C)cccc2C)cc1	x	-5.3	x	x	x
COc1ccc(C(=O)NC(=S)Nc2ccc(N3CCOCC3)c(Cl)c2)cc1[N+](=O)[O-]	x	1.9	x	x	x
COc1ccccc1OCc1csc(NC(=O)c2ccco2)n1	x	0.5	x	x	-1.2
CS(=O)(=O)N1CCN(Cc2ccc(C(F)(F)F)cc2)CC1	-13.6	0.8	x	11.9	x
CC(C)(C)C1CCc2c(sc(NC(=O)c3cccs3)c2C(=O)N2CCCCC2)C1 (stereo not given)	3.8	5.0*	1.7	-4.0	-18.3
COc1ccc(C2=Nc3ccc(Br)cc3C(c3ccccc3)N2CC(=O)NN)cc1 (stereo not given)	x	4.8*	x	x	x
CCC(CC)C(=O)OCC(=O)Nc1cc(OC)c([N+](=O)[O-])cc1C	x	-2.6	x	x	x
CCCOC(=S)NC(=O)c1sc2ccccc2c1Cl	-13.0	5.7*	x	11.5	x
COc1cc(SC)ccc1C(=O)NCCOc1ccc(Cl)cc1	x	6.4*	x	x	x
COC(=O)c1[nH]c2ccccc2c1NC(=O)CN1CCN(c2cccc(Cl)c2)CC1	7.0	-3.5	5.5	-9.1	1.9
O=C1/C(=C\c2cccs2)N=C(c2cccs2)N1Nc1ccccc1	5.9	6.9*	1.3	-3.6	8.2
COc1cccc(Nc2nc3ccccc3nc2-n2nc(C)cc2C)c1	4.3	5.6*	10.7	-2.0	-1.8
N#Cc1c(N)nc2c(c1-c1ccc3c(c1)OCO3)CCc1ccccc1-2	x	-4.6	x	x	x
Cc1cccc(N2CCN(C3=NC(=O)C(Cc4ccccc4)S3)CC2)c1 (stereo not given)	x	-0.1	x	x	x
Cc1sc(NC(=O)CN(Cc2ccc(F)cc2)C(=O)C(C)(C)C)c(C(N)=O)c1C	x	0.0	x	x	x
COc1cc(/C=N/NC(=O)c2cc(-c3cccn3C)n[nH]2)cc(OC)c1OC	14.5	-2.5	x	-13.4	x
COc1ccc(CN=C2NC(=O)CC(C(=O)Nc3ccccc3C)S2)cc1 (stereo not given)	x	6.0*	x	x	x
CCc1nn2c(N)c(/C=C3\C=Nc4ccccc43)c(=O)nc2s1	x	8.2*	x	x	x
CCC(C)/C(C)=N/NC(=O)c1ccc(COc2ccc(Cl)c(C)c2)cc1 (stereo not given)	x	-1.9	x	x	x
CC(=O)NN1C(=O)/C(=C/c2ccc(C(C)C)cc2)SC1=S	x	4.7*	x	x	x
COc1cccc(/C=N/NC(=O)c2cc(-c3cccn3C)n[nH]2)c1O	x	7.1*	x	x	x
SMILES	sEH activator	MRP-1 activ	Candida biofilm	sEH inh	MRP resist rev
CCOC(=O)c1c(-n2cccc2)sc2c1CCCC2=O	x	-1.7	x	x	x
CC(C)Cn1c(=O)c2ccccc2n2c(SCC(=O)N3c4ccccc4CC3C)nnc12 (stereo not given)	x	-2.1	x	x	x
COC(=O)c1c(NC(=O)c2c(-c3ccccc3Cl)noc2C)sc2c1CCC2	-2.3	-1.1	3.8	-1.2	10.9
O=C(Nc1ccc(N2CCCCC2)c(Cl)c1)c1ncn[nH]1	x	8.8*	x	x	x
Cc1cc(C)n(C(C[N+](=O)[O-])c2ccc(Cl)cc2)n1 (stereo not given)	3.0	-5.0	x	-1.0	x
O=C(N/N=C\c1cccc(Cl)c1)c1ccc(Cn2cc(Br)c([N+](=O)[O-])n2)o1	x	-3.1	x	x	x
Cc1ccc(NC(=O)CCCN2C(=O)/C(=C/C=C/c3ccccc3)SC2=S)cc1	x	-3.9	x	x	x
Cc1nnc(NC(=O)c2c(F)cccc2F)s1	4.2	9.3*	2.7	-5.8	-0.8
CCn1c(COc2ccc(Cl)cc2)nnc1SC1CCc2ccccc2C1=O (stereo not given)	x	7.1*	x	x	x
Cc1ccc(NC(=O)CSc2ncnc3ccccc23)cc1S(=O)(=O)N1CCCCCC1	x	-2.9	x	x	x
Cc1sc2nc(C)n(/N=C/c3ccccc3)c(=O)c2c1C	38.1*	-1.6	-3.4	-42.3	16.3
COc1cccc(/C=N/NC(=O)C(=O)NCc2ccco2)c1O	-5.1	6.0*	x	3.1	x
CCN(CC)C(=O)C(=O)c1c(-c2ccccc2)[nH]c2ccccc12	x	23.1*	x	x	x
CC(C)c1nnc(NC(=O)CSc2nc3ccccc3s2)s1	-15.3	-0.9	6.9	15.4	-0.9
CCN(CC)S(=O)(=O)c1cccc(NC(=O)COC(=O)C2COc3ccccc3O2)c1 (stereo not given)	x	-1.5	x	x	x
CC(NC(=O)c1ccccc1NC(=O)c1ccccc1)C(=O)N1CCOCC1 (stereo not given)	x	-2.2	x	x	x
COc1ccc(Nc2nnc(Cc3ccc(Cl)cc3)c(=O)[nH]2)c(OC)c1	x	7.0*	1.1	x	2.4
C=CCn1c(COc2ccc(Cl)cc2)nnc1SCC(=O)N1CC(=O)Nc2ccccc21	4.7	4.7*	6.5	-6.2	16.5
Cc1cc(Br)ccc1SCC(=O)OCC(=O)Nc1ncc(C(F)(F)F)cc1Cl	x	-1.7	x	x	x
Cc1cccc(Nc2nnc(SCC(=O)NCc3cccs3)s2)c1C	x	-1.4	x	x	x
CC(=O)c1cccc(OCCN2C(=O)NC(C)(C)C2=O)c1	-0.1	-2.3	7.3	0.1	4.0
COc1ccc(OC)c(-c2cc(C(=O)Nc3c(C)nn(Cc4ccccc4Cl)c3C)no2)c1	9.6	5.5*	9.1	-9.3	2.7
O=C(O)CCN1C(=O)CC(N2C(=O)/C(=C/c3ccc(Cl)cc3)SC2=S)C1=O (stereo not given)	x	8.0*	x	x	x
COc1ccc(/C=C/C(=O)NCc2cnn(C)c2C)cc1COc1ccc(Br)cc1	-0.5	5.3*	x	-1.5	x
CC(NC(=O)/C=C/c1ccco1)c1nc2ccccc2n1Cc1cccc(Cl)c1 (stereo not given)	x	-4.0	x	x	x
SMILES	sEH activator	MRP-1 activ	Candida biofilm	sEH inh	MRP resist rev
O=C(CCN1C(=O)S/C(=C/c2ccc(Cl)cc2)C1=O)N1CCOCC1	x	-2.6	x	x	x
CCCCC(=O)NS(=O)(=O)c1ccc(N=NN2CCOCC2)cc1	x	-2.6	x	x	x
O=C(CSc1ncn[nH]1)Nc1ccc(Br)cc1F	3.1	7.0*	5.5	-1.7	-9.9
Cc1cc(C)n(-c2ccc(C(=O)Nc3cccc(S(=O)(=O)N(C)C)c3)cc2)n1	x	5.8*	x	x	x
CC(C)(C)C(=O)NC(=S)NNC(=O)c1sc2ccccc2c1Cl	x	-5.2	x	x	x
CC(C)(C)CNc1cc(N2CCCC2)ccc1[N+](=O)[O-]	1.9	4.8*	x	2.2	x
Oc1ccc(-c2nc(-c3ccc(O)c(O)c3)cs2)cc1	x	9.1*	1.7	x	-26.6
COc1ccc(C2CC(c3ccccc3)=NN2C(=O)COC(=O)c2cccnc2)cc1 (stereo not given)	x	1.7	x	x	x
Cc1ccc(-c2ccc(CCC(=O)O)n2CC(=O)O)cc1	1.1	-1.9	1.2	0.3	-3.0
COc1ccc(N2CCN(c3nc(Cl)nc(N4CCOCC4)n3)CC2)cc1	10.1	8.8*	5.5	-7.5	-7.5
C/C(=N\NC(=O)CCc1c[nH]c2ccccc12)c1cccc([N+](=O)[O-])c1	x	7.9*	x	x	x
O=Cc1ccccc1OS(=O)(=O)c1ccccc1	x	-1.4	x	x	x
CCC(=O)Nn1cnc2c(c1=O)C1(CCCCC1)Cc1ccccc1-2	-66.3	-3.1	-5.0	67.0	6.9
